HT1080 IDH1KD tx – kills HT-1080 cells with IDH1 knockdown; HT-1080 IDH1 knockdown viability, ATP luminescence, 48 h; Potency, µM (doses to about 46.1 µM), inactives show at the top dose activity, negative = toxicity, most hits filed as cytotoxic; 360,000 compounds, 2% hits; AID 686971;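 also: potency is read from the fitted curve at half-maximal effect; 0% = DMSO wells and -100% = cell-free medium wells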
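Using the IDH1-knockdown HT-1080 line run in the same batch and compound series as the NT line, viability after 48 h at 37 °C was determined by CellTiter-Glo luminescence and expressed as % activity.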
DT40 TDP1 CPT – growth inhibition of DT40 Tdp1-/-;hTDP1 cells with camptothecin (screen for TDP1 inhibitors); chicken DT40 Tdp1-/-;hTDP1 cells + 20 nM CPT, ATP luminescence, 48 h; Potency, µM (titrated, usually from 46.2 µM), for inactives: top-dose activity change, negative = growth inhibition, usual class: inhibitors; 420,000 compounds, 12% hits; AID 686979; also: potency is read from the fitted curve at half-maximal effect; nearly all actives have a fitted effect of over 55% in size
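Cell growth measured by CellTiter-Glo luminescence after a minimum 48 h, 37 C compound exposure with 20 nM CPT in Tdp1-knockout DT40 cells stably expressing hTDP1, seeded 400/well; qHTS titration format.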
DT40 TDP1 no CPT – qHTS for Inhibitors of human tyrosyl-DNA phosphodiesterase 1 (TDP1): qHTS in cells in absence of CPT | DT40 Tdp1-/- hTDP1 cells, no CPT, ATP luminescence, 48 h | Potency, µM (titrated, usually from 46.2 µM), for the others: top-dose activity change, negative = growth inhibition, most hits filed as inhibitors | AID 686978, 2013 | 420,000 compounds, 15% hits; also: potency is read from the fitted curve at half-maximal effect; nearly all actives have a fitted effect of over 55% in size
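DT40 Tdp1-/-;hTDP1 cells, no CPT (DMSO vehicle only), 400 cells/well; compounds pin-transferred; ≥48 hr, 37 °C; CellTiter-Glo 30 min RT dark, luminescence read.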
IL1B secr inh – inflammasome signaling inhibition, IL-1 beta readout. THP-1 LPS/ATP IL-1B secretion, AlphaLISA, 16 h; hits give low values. activity change, % at 57.5 µM. 360,000 compounds, 4.7% hits; in the data active = activity change below about -50%; inconclusive = mostly about -30% to -49%
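THP-1 cells pretreated 1 hr with compounds (up to 57.5 uM final), then stimulated with LPS (250 ng/mL final) plus ATP (1.25 mM final); secreted IL-1B measured by AlphaLISA after 16 hr, decreased signal indicating inhibition.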
HT1080NT lethal – kills 2HG-producing HT-1080-NT fibrosarcoma cells; HT-1080-NT fibrosarcoma viability, CellTiter-Glo ATP luminescence, 48 h; 360,000 compounds, 1.6% hits; Potency, µM (top dose mostly 46.1 µM), for inactives: at the highest dose activity, negative = less viability, usual class: cytotoxic;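 also: NT is the 2HG producing partner of a matched IDH1 knockdown line; potency is read from the fitted curve at half-maximal effect; 0% = DMSO-treated cells and -100% = media-only wells without cells; nearly all actives have a fitted effect of over 55% in size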
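Read-out is CellTiter-Glo luminescence after 10 minutes at room temperature, following 48 hours' compound treatment of HT-1080-NT cells (750 cells/well, RPMI, 5% FBS, 37 degrees C).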
Starred values were filed as active, the others as inactive; ? = inconclusive; . = no result given; [ ] = remark or other dose. In the library only some 19% were active in any assay of this set; here they are far more common. Unless noted, calls follow the shape of the dose curve; as a rule, active = well fitted curve in the direction sought with a large enough effect; inconclusive = small, poorly fitted or top-dose-only effect, or another doubt; inactive = no such curve, though single readings can be large; an effect the other way counts as inactive or inconclusive. Unless noted, % is scaled to controls: 0 for no effect and ±100 for the full control effect.

SMILES	HT1080 IDH1KD tx	DT40 TDP1 CPT	DT40 TDP1 no CPT	IL1B secr inh	HT1080NT lethal
CCN(CC)CCNc1nc2nonc2nc1NCCN(CC)CC	0.8%	-15.0%	-7.7%	-23.8	-16.4%
CCc1ccc(NC(=O)COC(=O)C2(c3ccc(Cl)cc3)CCCC2)cc1	-17.3%	20.6µM*	20.6µM*	9.0	-6.4%
Cc1ccc(S(=O)(=O)Nc2cc3c(cc2Cl)n(C)c(=O)c(=O)n3C)cc1	.	-2.1%	-24.3%	.	.
Nc1cc(=O)[nH]c(SCC(=O)c2ccc(F)cc2)n1	-0.5%	3.1%	7.0%	17.3	4.9%
CSc1nc(O)c(/C=C2\C=Nc3ccccc32)[nH]1	12.4%	?	?	-12.6	1.9%
CCCS(=O)(=O)c1ncc(Cl)c(C(=O)Nc2c(C(=O)Nc3ccccc3)oc3ccccc23)n1	.	2.06µM*	2.59µM*	.	.
COc1ccc(CCCc2nnc(SCC(=O)Nc3nc(C)cs3)n2C)cc1C	-19.6%	?	25.9µM*	-4.8	-1.2%
O=C(C1CCCO1)N1CCN(C(=S)Nc2cc(F)cc(F)c2)CC1 (stereo not drawn)	-1.7%	-6.4%	1.5%	-19.1	4.2%
COC(=O)[C@]12CCCCC=C1N(Cc1ccccc1)C(=O)[C@H](CC(=O)NCC13CC4CC(CC(C4)C1)C3)C2	?	18.4µM*	?	-24.1	?
Cc1ccc(O)c(C(=O)c2cc(C#N)c(=O)n(Cc3ccccc3)c2)c1	?	16.4µM*	9.2µM*	4.2	-7.5%
CCCNC(=O)COc1ccc(-c2nn(C)c(=O)c3ccccc23)cc1	1.9%	?	20.6µM*	15.8	-1.9%
CCCCCC(O)(c1ccc(OC)cc1)C(CN1CCOCC1)c1ccccc1 (stereo not drawn)	?	16.4µM*	10.3µM*	-29.9	?
Cc1ccc(-c2csc(NC(=O)COC(=O)c3cccc(S(=O)(=O)N4CCOCC4)c3)n2)cc1	-16.9%	-22.5%	-18.9%	-4.4	1.8%
CCC(CC)C(=O)Nc1ccc(C(=O)OCc2cc(=O)n3nc(C4CC4)sc3n2)cc1	.	-27.0%	?	.	.
Cc1nnc(SCC(=O)NCc2ccco2)n1-c1ccc(F)cc1	18.1%	4.8%	-0.1%	-1.1	21.2%
CCC(C)NC(=O)c1cccc(C)c1 (stereo not drawn)	-4.0%	4.0%	1.4%	3.3	20.2%
CCn1c2ccccc2c2cc(NC(=O)CCCN3C(=O)CCC3=O)ccc21	-3.4%[9.24 µM]	?	?	-4.9	-10.1%
C=C1C[C@@]23CCC4[C@@](C)(CCC[C@@]4(C)C(=O)OC)C2CC[C@]1(OC(C)=O)C3 (stereo partly drawn)	0.1%	18.4µM*	?	23.7	-1.3%
COc1cc(CNCc2cc(OC)c(OC)c(OC)c2)cc(OC)c1	0.2%	13µM*	23.1µM*	1.9	0.0%
CCCN1CN(Cc2ccco2)c2nc3ccccc3n2C1	-7.0%	14.6µM*	?	2.2	-7.9%
Cn1c(=O)c2c(nc(NCCNC(=O)c3ccco3)n2Cc2ccc(Cl)cc2Cl)n(C)c1=O	-1.6%	?	?	-6.6	-0.2%
CCCC[C@H]1COCCS(=O)(=O)N1Cc1ccc(C)cc1	-5.6%	?	25.9µM*	.	-2.0%
COc1ccc(N2CCN(C(=O)c3ccc(Cl)c(S(=O)(=O)N4CCCC4)c3)CC2)cc1	-2.4%	?	?	7.6	-6.1%
O=C(NCc1ccncc1)c1ccc(OCc2ccccc2)cc1	-0.3%	20.6µM*	13µM*	-20.0	-10.8%
FC(F)(F)c1cccc(NC(=S)NCc2ccccc2)c1	?	20.6µM*	23.1µM*	-2.1	?
SMILES	HT1080 IDH1KD tx	DT40 TDP1 CPT	DT40 TDP1 no CPT	IL1B secr inh	HT1080NT lethal
CC(C)c1cc(C(=O)N2CCCC(CCC(=O)N3CCN(c4ccccn4)CC3)C2)no1 (stereo not drawn)	-1.3%	23.1µM*	23.1µM*	12.0	-10.6%
CCOc1ccc(CN(C(=O)c2ccccn2)c2ccc(OC)c(Cl)c2)cc1	?	?	?	11.4	?
CCOC(=O)C1CCCN(S(=O)(=O)c2cccc3cccnc23)C1 (stereo not drawn)	2.6%	-17.3%	-15.2%	5.6	10.8%
CN(C(=O)COC(=O)c1ccc2c(=O)n3c(nc2c1)CCC3)C1CCS(=O)(=O)C1 (stereo not drawn)	-10.1%	7.9%	-2.0%	-69.7*	-8.2%
C=CCOc1ccccc1CNc1ccc2[nH]c(=O)[nH]c2c1	3.8%	?	20.6µM*	22.6	5.5%
CC1(C(=O)NS(=O)(=O)C2CC2)CCCN(C(=O)c2cc3ccccc3s2)C1 (stereo not drawn)	9.0%	0.651µM*	0.82µM*	13.7	13.1%
C=CCn1c(SCC(=O)N2CCc3ccccc3C2)nc2sc(C)cc2c1=O	-27.9%	?	25.9µM*	?	-22.8%
Cc1cc(/C=C(\C#N)C(=O)NCC2CCCO2)c(C)n1-c1ccc(Cl)cc1 (stereo not drawn)	?	10.3µM*	?	-1.6	-11.2%
COc1ccc(-c2cc(NC=O)c3ncc(-c4cccc(C(=O)NCCN(C)C)c4)n3c2)cn1	-18.1%	?	?	-25.6	-26.1%
COc1ccc2c(c1OC)C(=O)N1c3ccccc3C(=O)N(c3ccccc3)C21 (stereo not drawn)	1.1%	11.6µM*	9.2µM*	-11.6	-9.4%
O=C(NCc1ccc(F)cc1)C(=O)NCC1OCCN1S(=O)(=O)c1cccs1 (stereo not drawn)	-1.8%	-15.6%	-10.3%	-28.7	-10.0%
CC(=O)c1ccccc1NC(=O)CN1C(=O)NC2(CCCCCCC2)C1=O	-8.8%	-25.3%	-23.4%	20.6	-5.8%
O=C(Cn1ncc2c3ccccc3n(Cc3cccc(Cl)c3)c2c1=O)NCCC1=CCCCC1	.	-5.0%	-20.3%	.	.
O=C(c1ccc2c(Cl)c3c(nc2c1)CCCC3)N1CCN(c2ccc(F)cc2)CC1	-8.7%	20.6µM*	18.4µM*	-29.7	-0.6%
Cc1ccc(-n2c(SCc3cn4ccsc4n3)nc3ccccc3c2=O)cc1	-27.7%	?	20.6µM*	-21.1	-9.1%
CCNC(=S)N/N=C(\C)c1cccc(OC)c1	-0.1%	1.9%	11.3%	5.0	-0.6%

Screening data from PubChem.
